# Test results from the supplement of paper PMC10338343.
# ± gives the standard deviation.
# Test system: EfPiwi piRISC loaded with L1MC piRNA (26 nt)
# Assay: pre-steady-state target cleavage rate (min^-1); auxiliary factor: 500 nM Ephydatia muelleri Gtsf1; guide: L1MC piRNA 5'p-UAACUAAAUACUAUGCAAGCUGUAGG; MIWI and MILI are mouse PIWI proteins and EfPiwi is from a freshwater sponge; tags in brackets are library labels; higher = faster piRNA-guided slicing of the target
# How it was run: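 Cleave-'n-Seq used a transcribed, DNA-blocked target RNA library at 0.1 nM and active affinity-purified piRISC with one synthetic guide at 1 nM, with or without 500 nM GTSF1 partner protein, in HEPES–potassium acetate buffer at 33 °C for 0–8 or 0–960 min. Uncleaved targets were sequenced and normalised to depth and to weakly complementary targets, and three trials were pooled with k3 capped at 0.0001 min^-1. The pre-steady-state cleavage rate was estimated by a burst-and-steady-state fit.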
row,Sequence,pre-steady-state target cleavage rate
1,UCCUGCUACAGGAAGCAUAGUAUUUAGUUA,0.0127 ± 0.0035
2,UCCUGGAACAGCUUCCAUAGUAUUUAGAAA,0.00411 ± 0.0022
3,UCCUGGAUGUGCUUGCAUACUAUUUAGAUA,0.00202 ± 0.0015
4,UCCUCCAACAGCUUGCAUAGAAUUUAGUUA,0.00468 ± 0.0016
5,UCCUGGUACAGCUUCCAUAGUAUUUAGUAA,0.00378 ± 0.0022
6,UCCUCCUAGAGCAUGCAUAGUAUUUAGUUA,0.0163 ± 0.0058
7,UCCUGGAUGUCGAACGUAUCUAUUAUAGUUA,< 0.0001
8,UCCUGGAUGUCGAACGUAUCUAUUUAGUAA,< 0.0001
9,UCCUGGAUGAGCUUGCAUAGUAUUUUCUAA,0.00391 ± 0.0026
10,UCCUCCUACAGCUUUCAUAGUAUUUAGUUA,0.00691 ± 0.0022
11,UCCUGGAUGUCGAAGGAUAGUUUUUAGUUA,< 0.0001
12,UCCUCCAACAGCUUGCAUAGUAUUUAGUAA,0.00668 ± 0.0028
13,UCCUGCUUCAGGUUGCAUAGUAUUUAGUUA,0.0664 ± 0.015
14,UCCUGGAUCAGCUUGCAUAGUAUUUAGUUA [g2:g22:cont:t1A],0.0886 ± 0.017
15,UCCUGCUACAGCUUCCAUAGUAUAUAGUUA,0.00251 ± 0.0024
16,UCCUCCUACAGCUUGCCUAGUAUUUAGUUA,0.0514 ± 0.014
17,UCCUCCUACAGCUUCCAUAGUAUUUAGAUA,0.00393 ± 0.0021
18,UCCUGGAUGUCCUUGCAUAGUAUUUAGUUA [g2:g19:cont:t1A],0.00824 ± 0.003
19,UCCUGCUACAGCUUGCAUUGUAUUUACUUA,0.00271 ± 0.0027
20,UCCUGGUACAGCAUUGCAUAGUAUUUAGUUA,0.0107 ± 0.004

row,Sequence,pre-steady-state target cleavage rate
1,UCCUCCUGACAGCUUGCAUAGUAUUUAGUUA,0.0255 ± 0.008
2,UCCUGGAUGUCGAACGUUAGUAUUUAGUCA,< 0.0001
3,UCCUGGAUGUCGAACGUAUGUUAUUUAGUUA,< 0.0001
4,UCCUGGUACAGGAUGCAUAGUAUUUAGAAA,0.00448 ± 0.004
5,UCCUGCUAGUCCUUGCAUAGUAUUUAGAAA,0.00294 ± 0.0025
6,UCCUGGAUGUCGAACCAAAGUAUUUAGUUA,< 0.0001
7,UCCUGGAACAGCGUUGCAUAGUAUUUAGUUA,0.0162 ± 0.0046
8,UCCUGGUAAGCUUGCAUAGUAUUUAGUUA,0.0168 ± 0.0044
9,UCCUGGAUGAGCUUGCAUACUAUUUAGAUA,0.00231 ± 0.0021
10,UCCUGGAUGAGCUUGCAUAGUAUUGAGUUA,0.00461 ± 0.0019
11,UCCUGGUACAGCUUGCAUAGUAAUUUAGUUA,0.00647 ± 0.0026
12,UCCUGCUACAGCUUGCAUAGUAUUAAGAAA,0.00481 ± 0.0021
13,UCCUGGAUGUCGAACGUUACAAUUUAGUUA,< 0.0001
14,UCCUGGAUCAGCUUGACAUAGUAUUUAGUUA,0.014 ± 0.0043
15,UCCUCGUACAGCUAGCAUAGUAUUUAGUUA,0.0402 ± 0.01
16,UCCUGGAUGUCGAACGUUAGAUUUAGUUA,< 0.0001
17,UCCUCCUACAGCUUGGAUAGUAUUUUCAAA,0.00297 ± 0.0022
18,UCCUGGUACAGGUUGCUUAGUAUUUAGUUA,0.00576 ± 0.003
19,UCCUGGAACAGCUUGAAUAGUAUUUAGUUA,0.0656 ± 0.017
20,UCCUGGAUGUCGAAGCAUACUAUUUUGUUA,< 0.0001
